Among the test systems are NCI-H23 lung; NCI-H226 lung; HOP-62 NSCLC; NCI-H460 lung; HOP-92 NSCLC; NCI-H522 lung; A549/ATCC NSCLC; 786-0 renal; COLO 205 colon; DU-145 prostate; K-562 leukemia; MALME-3M melanoma; MDA-MB-231 breast; RXF 393 renal; SF-268 CNS; SF-295 CNS; SF-539 CNS; UACC-257 melanoma; M14 melanoma; NCI-H322M lung.
Assay in all cases: NCI-60 one-dose screen, 48 h (100 = growth as untreated, 0 = no growth, -100 = all killed)
What all share (conditions): 10 µM unless noted

Compounds without any hit were thinned out: in the full panel of roughly 83,000, 20% have a hit.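 Each cell line was grown in a 96-well plate and treated with one concentration of compound for 48 hours. Values below 10 were considered active.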 Values without a mark were called inactive. Activity calls are given as the source filed them.

`C#Cc1cccc(Nc2nc(Cl)nc3cc(NC(=O)CF)ccc23)c1`: the growth in the assay with NCI-H23 lung was 80.2%; in the assay with NCI-H226 lung, 86.6%; with HOP-62 NSCLC, 70%; in the assay with NCI-H460 lung, 29.4%; in the assay with HOP-92 NSCLC it was 91.1%; in the assay on NCI-H522 lung it was 28.9%. The growth in the assay with A549/ATCC NSCLC is 55.4%; with 786-0 renal, 92.9%; in the assay on COLO 205 colon it was 41.8%; in the assay with DU-145 prostate it was 98.1%; in the assay with K-562 leukemia, 28%; in the assay on MALME-3M melanoma it was 70.5%. Also, the growth was 64.5% in the assay on MDA-MB-231 breast; 100% in the assay on RXF 393 renal; 87.8% in the assay with SF-268 CNS; 71.9% in the assay on SF-295 CNS; 89.1% in the assay with SF-539 CNS; 88.7% with UACC-257 melanoma. In addition, the growth in the assay on M14 melanoma is 48.3%.
For `COC(=O)CCP(CCC(=O)OC)c1ccccc1`, the growth is 102% with NCI-H23 lung; 104% in the assay with NCI-H226 lung; 107% in the assay with NCI-H322M lung; 111% in the assay on HOP-62 NSCLC; 109% in the assay with HOP-92 NSCLC; 102% in the assay on NCI-H522 lung. Further, the growth in the assay with A549/ATCC NSCLC is 96.8%; in the assay on 786-0 renal, 102%; in the assay with COLO 205 colon, 118%; in the assay on DU-145 prostate it was 110%; in the assay with K-562 leukemia, 111%; in the assay on MDA-MB-231 breast, 117%. Also, the growth was 108% in the assay on RXF 393 renal; 103% in the assay with SF-268 CNS; 99.4% with SF-295 CNS; 101% in the assay with SF-539 CNS; 99.7% with UACC-257 melanoma; 101% in the assay on M14 melanoma.
Regarding `Cc1cc[c-]cc1.Fc1c[c-]c(-c2ccccn2)c(F)c1.[Pt+2].c1ccc([PH+](c2ccccc2)c2ccccn2)cc1`, the growth in the assay with NCI-H23 lung is 70%; in the assay with NCI-H226 lung it was 58.1%; in the assay on NCI-H322M lung, 83.6%; in the assay on HOP-62 NSCLC, 90.6%; in the assay with HOP-92 NSCLC it was 56.3%; with NCI-H522 lung, 64.4%. Moreover, the growth in the assay with A549/ATCC NSCLC is 41.8%; in the assay on 786-0 renal, 63.5%; with COLO 205 colon it was 32.9%; in the assay with DU-145 prostate, 59.1%; in the assay with K-562 leukemia, 23.9%; in the assay with MALME-3M melanoma, -2.32% (active). Also, the growth with MDA-MB-231 breast is 67.8%; in the assay with RXF 393 renal, 32.6%; in the assay with SF-268 CNS, 62.1%; in the assay on SF-295 CNS, 72%; with SF-539 CNS it was 72.3%; in the assay on UACC-257 melanoma, 87.2%. The growth in the assay on M14 melanoma is 62.1%.
On to `COC12CC3(C)C(C4=CC(=O)OC4)CCC3(O)C3CCC4=CC(=O)CCC4(CO1)C32` (centres undefined), for which the growth in the assay with NCI-H23 lung is 99%; in the assay on NCI-H226 lung it was 101%; in the assay with NCI-H322M lung it was 83%; in the assay on NCI-H460 lung, 113%; in the assay on HOP-92 NSCLC, 76.8%; in the assay with NCI-H522 lung it was 14.7%. The growth is 98.8% in the assay on A549/ATCC NSCLC; 94.5% in the assay on 786-0 renal; 116% in the assay with COLO 205 colon; 117% in the assay on DU-145 prostate; 106% in the assay on K-562 leukemia; 77.1% with MALME-3M melanoma. Also, the growth with MDA-MB-231 breast is 110%; in the assay with RXF 393 renal, 112%; with SF-268 CNS, 109%; with SF-295 CNS it was 90.6%; in the assay with SF-539 CNS it was 111%; with UACC-257 melanoma it was 100%. In the assay on M14 melanoma, the growth is 92.6%.
Consider `O=C(O)CNCP(=O)(O)O`, for which the growth was 107% in the assay on NCI-H23 lung; 103% in the assay on NCI-H226 lung; 106% in the assay on NCI-H322M lung; 109% with HOP-62 NSCLC; 98.2% in the assay on NCI-H522 lung; 102% in the assay on A549/ATCC NSCLC. The growth was 106% with 786-0 renal; 119% with COLO 205 colon; 121% in the assay on DU-145 prostate; 101% with K-562 leukemia; 117% in the assay on MDA-MB-231 breast; 121% in the assay on RXF 393 renal. The growth in the assay on SF-268 CNS was 113%; with SF-295 CNS, 107%; in the assay on SF-539 CNS, 115%; with UACC-257 melanoma it was 107%; in the assay on M14 melanoma it was 101%.
In the case of `COc1cc(C2C3=C(CCCC3=O)N(CCO)c3cc4c(cc32)CCC4)cc(OC)c1OC` (centres undefined), the growth with NCI-H23 lung was 80.8%; in the assay with NCI-H226 lung, 103%; in the assay with HOP-62 NSCLC, 92.6%; in the assay with NCI-H460 lung, 36.4%; in the assay with HOP-92 NSCLC it was 76%; in the assay on NCI-H522 lung it was 62.7%. For the same compound, the growth with A549/ATCC NSCLC was 58.9%; in the assay with 786-0 renal it was 84.6%; with COLO 205 colon, 74%; in the assay on DU-145 prostate, 94.1%; in the assay on K-562 leukemia, 78.7%; in the assay with MALME-3M melanoma it was 93.1%. The growth in the assay with MDA-MB-231 breast was 82.1%; with RXF 393 renal, 100%; in the assay with SF-268 CNS, 90.4%; with SF-295 CNS, 99.9%; in the assay on SF-539 CNS it was 106%; in the assay with UACC-257 melanoma it was 67.2%. Further, the growth with M14 melanoma is 98%.
Take `COC[C@H]1OC(=O)c2coc3c2[C@@]1(C)C1=C(C3=O)[C@@H]2CCC(=O)[C@@]2(C)C[C@H]1OC(C)=O`: the growth in the assay on NCI-H23 lung is 56.5%; in the assay on NCI-H226 lung, 62.5%; in the assay with HOP-62 NSCLC, 57.7%; in the assay with NCI-H460 lung, 43%; in the assay on HOP-92 NSCLC it was -0.194% (active); in the assay with NCI-H522 lung it was 48.4%. In addition, the growth is 10.1% in the assay with A549/ATCC NSCLC; 39.3% with 786-0 renal; 65.2% in the assay on COLO 205 colon; 45.2% with DU-145 prostate; 70.7% with K-562 leukemia; 32.8% with MALME-3M melanoma. Moreover, the growth was 67.8% with MDA-MB-231 breast; 10.4% with RXF 393 renal; 51.8% in the assay with SF-268 CNS; 39.5% with SF-295 CNS; 28.6% with SF-539 CNS; 23% in the assay on UACC-257 melanoma.

The values above are taken from PubChem BioAssay (NCI).
